Hit rate of the full screen: of about 39,000 compounds, about 1,500 (3.8%) were called active. The entries come from a sample that favours actives as a whole.

This test deals with HSkMC (human skeletal muscle cells). Description: cytotoxicity call (relative viability < 0.9). Conditions: 10 µM.
In the case of `CC1(C)OC(=O)C2(C(=O)O1)[C@@H](c1ccc(-c3cccc(-c4ccc(C(=O)O)cc4)c3)cc1)CC(=O)C[C@H]2c1ccccc1`, the cytotoxicity call was “inactive”.

As to `Cc1ncc[nH]1`, the cytotoxicity call is “inactive”.

With `C[C@@H]1CN([C@H](C)CO)C(=O)c2cccc(NS(=O)(=O)c3cccs3)c2O[C@H]1CN(C)C(=O)Nc1cccc2ccccc12`, the cytotoxicity call is “active”.

For the molecule `C[C@@H]1CN([C@@H](C)CO)C(=O)c2cc(NC(=O)Nc3cccc4ccccc34)ccc2O[C@@H]1CN(C)Cc1ccc(-c2ccccc2)cc1`, the cytotoxicity call is “active”.

As to `C[C@@H]1CN([C@@H](C)CO)C(=O)Cc2cc(NC(=O)Nc3ccc(C(F)(F)F)cc3)ccc2O[C@H]1CN(C)Cc1ccccc1`, the cytotoxicity call was “inactive”.

In the case of `Cc1ccc(S(=O)(=O)N(C)C[C@@H]2Oc3ccc(NC(=O)CCCN(C)C)cc3CC(=O)N([C@@H](C)CO)C[C@H]2C)cc1`, the cytotoxicity call is “inactive”.

Take `C[C@@H]1CN([C@H](C)CO)C(=O)Cc2cc(NC(=O)Nc3ccc(C(F)(F)F)cc3)ccc2O[C@H]1CN(C)Cc1ccc(C(=O)O)cc1`: the cytotoxicity call is “inactive”.

`O=C(O)/C=C/C(=O)O`: the cytotoxicity call was “inactive”.

For `CO[C@H]1O[C@H](CO)[C@@H](OC(=O)Nc2cccc(F)c2)[C@@H]2OC(=O)[C@H](Cc3cccc(Br)c3)C/C=C/C[C@@H](Cc3cccc(Br)c3)C(=O)O[C@@H]12`, the cytotoxicity call was “inactive”.

In the case of `C[C@@H]1CN([C@H](C)CO)C(=O)Cc2cc(NS(=O)(=O)c3ccccc3)ccc2O[C@@H]1CN(C)Cc1ccc(Oc2ccccc2)cc1`, the cytotoxicity call was “active”.

On to `Cc1ccc(S(=O)(=O)Nc2ccc3c(c2)C(=O)N([C@H](C)CO)C[C@@H](C)[C@@H](CN(C)S(C)(=O)=O)OCCCC[C@H](C)O3)cc1`, for which the cytotoxicity call is “inactive”.

As to `COc1ccc(NC(=O)Nc2cccc3c2O[C@@H](CN(C)Cc2ccc(Cl)c(Cl)c2)[C@H](C)CN([C@@H](C)CO)C3=O)cc1`, the cytotoxicity call is “inactive”.

Consider `C[C@H](CO)N1C[C@H](C)[C@@H](CN(C)S(C)(=O)=O)Oc2cc(C#CCN(C)C)ccc2S1(=O)=O`, for which the cytotoxicity call is “inactive”.

Take `Cc1ccc(S(=O)(=O)Nc2ccc3c(c2)C(=O)N([C@H](C)CO)C[C@@H](C)[C@@H](CN(C)Cc2ccc(Cl)c(Cl)c2)O3)cc1`: the cytotoxicity call is “active”.

For the molecule `COc1ccc(S(=O)(=O)N(C)C[C@@H]2Oc3c(NS(=O)(=O)c4ccc(C)cc4)cccc3C(=O)N([C@@H](C)CO)C[C@@H]2C)cc1`, the cytotoxicity call was “inactive”.

On to `CCC1(O)C(=O)OCc2c1cc1n(c2=O)Cc2cc3c(CN(C)C)c(O)ccc3nc2-1.Cl` (stereo not given), for which the cytotoxicity call is “inactive”.

Consider `CO[C@@H]1[C@@H](OC(=O)c2ccc(C)[nH]2)[C@@H](O)[C@@H](Oc2ccc3c(c2C)OC(=O)[C@H](NC(=O)c2[nH]cc(CC(=O)Nc4cc5ccc(O[C@@H]6OC(C)(C)[C@H](OC)[C@@H](OC(=O)c7ccc(C)[nH]7)[C@H]6O)c(C)c5oc4=O)c2C)C3)CC1(C)C`, for which the cytotoxicity call was “active”.

For the molecule `COc1ccc(S(=O)(=O)Nc2ccc3c(c2)C(=O)N([C@@H](C)CO)C[C@@H](C)[C@@H](CN(C)C(=O)NC2CCCCC2)OCCCC[C@H](C)O3)cc1`, the cytotoxicity call was “inactive”.

`C[C@H]1CN([C@@H](C)CO)C(=O)Cc2cc(NS(C)(=O)=O)ccc2O[C@@H]1CN(C)C(=O)Nc1ccc2c(c1)OCO2`: the cytotoxicity call is “inactive”.

As for `O=C1c2ccncc2C(=O)N1CO`, the cytotoxicity call was “inactive”.

With `CN(C)S(=O)(=O)c1ccc(CN)cc1`, the cytotoxicity call was “inactive”.

For the molecule `COc1ccc(S(=O)(=O)N(C)C[C@@H]2Oc3c(NC(=O)c4ccncc4)cccc3C(=O)N([C@H](C)CO)C[C@@H]2C)cc1`, the cytotoxicity call was “inactive”.

`C[C@@H]1CN([C@H](C)CO)C(=O)c2cc(NC(=O)CCC(F)(F)F)ccc2O[C@@H](C)CCCCO[C@H]1CN(C)Cc1ccc(Cl)c(Cl)c1`: the cytotoxicity call is “active”.

`NCc1ccc2nsnc2c1`: the cytotoxicity call was “inactive”.

On to `CN(C)C(=O)C1CCN(S(C)(=O)=O)CC1`, for which the cytotoxicity call was “inactive”.

With `C[C@H]1CCCCO[C@H](CN(C)C(=O)c2ccccc2)[C@@H](C)CN([C@@H](C)CO)C(=O)c2cc(NC(=O)Nc3ccc(C(F)(F)F)cc3)ccc2O1`, the cytotoxicity call is “inactive”.

As for `Cc1noc(C)c1NC(=O)Nc1ccc2c(c1)CC(=O)N([C@H](C)CO)C[C@@H](C)[C@H](CN(C)S(=O)(=O)c1cn(C)cn1)O2`, the cytotoxicity call is “inactive”.

Take `C[C@H]1CCCCO[C@@H](CN(C)C(=O)Nc2cccc3ccccc23)[C@@H](C)CN([C@@H](C)CO)C(=O)c2cc(NS(=O)(=O)c3cn(C)cn3)ccc2O1`: the cytotoxicity call is “active”.

As for `C[C@@H]1CN([C@H](C)CO)C(=O)c2cc(NC(=O)Nc3ccc(F)cc3)ccc2O[C@@H]1CN(C)Cc1ccc(C(F)(F)F)cc1`, the cytotoxicity call was “inactive”.

Take `COc1ccc(CN(C)C[C@H]2OCCCC[C@@H](C)Oc3ccc(NS(=O)(=O)c4ccc(OC)cc4)cc3C(=O)N([C@@H](C)CO)C[C@H]2C)cc1`: the cytotoxicity call was “inactive”.

For `Cc1ccc(CN)cc1Cl`, the cytotoxicity call is “inactive”.

Turning to `C[C@@H]1CN([C@@H](C)CO)C(=O)Cc2cc(NC(=O)Cc3cn(C)c4ccccc34)ccc2O[C@@H]1CN(C)Cc1ccc(Oc2ccccc2)cc1`, the cytotoxicity call is “inactive”.

Regarding `CC(=O)NCCCC[C@@H]1NC(=O)[C@H]2C[C@@H](C(=O)NCc3ccc(F)cc3)[C@@H](c3ccc(O)cc3)N2C1=O`, the cytotoxicity call is “inactive”.

As for `C[C@@H]1CN([C@@H](C)CO)C(=O)c2cc(NC(=O)Cc3ccccc3)ccc2O[C@@H](C)CCCCO[C@@H]1CN(C)C(=O)Nc1cccc2ccccc12`, the cytotoxicity call was “inactive”.

With `O=C(CS)NCCCCCNC(=O)[C@@H]1C[C@@H]2C(=O)N[C@@H](Cc3ccccc3)C(=O)N2[C@@H]1c1ccc(O)cc1`, the cytotoxicity call was “inactive”.

Regarding `Cc1noc(C)c1S(=O)(=O)Nc1ccc2c(c1)C(=O)N([C@@H](C)CO)C[C@@H](C)[C@@H](CN(C)S(=O)(=O)c1cn(C)cn1)O2`, the cytotoxicity call was “inactive”.

Turning to `C[C@@H]1CCCCO[C@@H](CN(C)C(=O)C2CCCCC2)[C@H](C)CN([C@@H](C)CO)C(=O)c2cc(NC(=O)Nc3ccc(C(F)(F)F)cc3)ccc2O1`, the cytotoxicity call was “inactive”.

With `CCCC(=O)Nc1ccc2c(c1)OC[C@@H](C)N(C(=O)CN1CCOCC1)C[C@@H](C)[C@H](OC)CN(C)C2=O`, the cytotoxicity call was “inactive”.

Turning to `C[C@@H]1CN([C@H](C)CO)C(=O)CCCn2nncc2CO[C@@H]1CN(C)Cc1cccc2c1OCCCO2`, the cytotoxicity call is “inactive”.

For the molecule `NCC[C@H]1CC[C@@H](NC(=O)c2ccccc2F)[C@@H](CO)O1`, the cytotoxicity call is “inactive”.

The record behind these values is the antibiotic and cytotoxicity screens of Wong et al. (2023).
